Results from ChEMBL document CHEMBL1157539, “Thousands of chemical starting points for antimalarial lead identification” (Nature, 2010).

The compounds below were run on HepG2 (assay: GSK_TCMDC: Percent inhibition of human HepG2 cell line. Test compounds present at 10uM.).
Type: functional

Structure (SMILES)	Inhibition
CN1CCC(N(Cc2ccc(-c3ccc(Cl)cc3)cc2)C(=O)Cn2c(CCc3cccc(F)c3F)cc(=O)c3ccccc32)CC1.O=C(O)C(O)C(O)C(=O)O	93%
CC1CCCCN1CCCNC(=O)c1cccc(-c2cc3cc(Cl)c(Cl)cc3[nH]2)c1.O=C(O)C(F)(F)F (centres undefined)	22%
Cc1ccc(C)c(NC(=O)NCCNc2ccnc(Nc3ccc(F)cc3)n2)c1	21%
CCN(CC)CCCNC(=O)/C(=C/C=C/c1cc2cc(Cl)c(Cl)cc2[nH]1)OC.Cl	38%
